From PubChem BioAssay (EPA / NIEHS) come the findings set out here.

Inconclusive results are not listed. Active and inactive are the calls of the source. The calls were made as follows: active = hit-call score of the fitted dose curve at least 0.9, where 1 is the maximum; inconclusive = response in the unintended direction; inactive = score below 0.9.

Chain of Nuclear receptor subfamily 1 group I member 2 (Homo sapiens) (O75469 whole entry, looked up): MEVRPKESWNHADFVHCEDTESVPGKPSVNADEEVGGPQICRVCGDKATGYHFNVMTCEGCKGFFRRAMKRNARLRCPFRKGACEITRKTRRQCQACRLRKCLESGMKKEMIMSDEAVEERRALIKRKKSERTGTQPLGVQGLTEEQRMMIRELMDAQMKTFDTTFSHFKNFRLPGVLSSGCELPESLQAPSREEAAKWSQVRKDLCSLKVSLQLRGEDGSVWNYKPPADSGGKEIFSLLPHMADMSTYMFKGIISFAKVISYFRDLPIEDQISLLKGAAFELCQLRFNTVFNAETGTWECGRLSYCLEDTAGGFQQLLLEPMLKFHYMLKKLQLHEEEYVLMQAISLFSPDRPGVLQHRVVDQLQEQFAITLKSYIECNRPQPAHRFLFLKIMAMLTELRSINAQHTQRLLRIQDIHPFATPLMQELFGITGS

The test concerns the target Nuclear receptor subfamily 1 group I member 2 (Homo sapiens) (UniProt O75469). The experiment in a line: NVS_NR_hPXR: NovaScreen (NVS) Nuclear Receptor Binding Assay for human Pregnane X Receptor (PXR) (AID 2283365).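 Also: a drop in FRET signal versus DMSO baseline means the compound binds.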 The procedure:
NVS_NR_hPXR is a biochemical, single-readout assay that uses extracted gene-proteins in a cell-free assay. Measurements were taken 2 hours after chemical dosing in a 384-well plate.NVS_NR_hPXR is one of one assay component(s) measured or calculated from the NVS_NR_hPXR assay. It is designed to make measurements of fluorescent resonance energy transfer, a form of binding reporter, as detected with fluorescent resonance energy transfer signals by Time-Resolved Fluorescence Resonance Energy Transfer (TR-FRET) technology.Data from the assay component NVS_NR_hPXR was analyzed into 1 assay endpoint. This assay endpoint, NVS_NR_hPXR, was analyzed in the positive analysis fitting direction relative to DMSO as the negative control and baseline of activity. Using a type of binding reporter, loss-of-signal activity can be used to understand changes in the binding as they relate to the gene NR1I2. Furthermore, this assay endpoint can be referred to as a primary readout, because the performed assay has only produced 1 assay endpoint. To generalize the intended target to other relatable targets, this assay endpoint is annotated to the nuclear receptor intended target family, where the subfamily is non-steroidal.
Binding assays used specific radioligands (tritiated, iodinated) with non-radioactive competitive displacement ligands in agonist or antagonist protocols (as indicated) and various reference compounds and inhibitors to titrate specific binding to receptors and transporters. Most enzyme assays (CYPs, kinases, phosphatases, proteases, HDACs) used recombinant protein and specific substrates (fluorescence mostly, some colorimetric and radioactive) and inhibitors, followed by a biochemical separation of substrate and product. All assays for the biochemical HTS were initially run in duplicate at a single concentration (10 uM for CYP450 assays and 25 uM for all others). […] Each assay was run with positive and negative controls, and concurrent controls on every plate. The follow-up (secondary) screen tested active chemical-pairs in concentration series, as well as a few additional assays not tested in the primary screen, some selected negative inactives, and several cases re-run in the concentration series for confirmatory purposes.
`CCc1cc(Cc2cc(CC)c(N)c(CC)c2)cc(CC)c1N`: the outcome was inactive.

`N#Cc1ccccc1O`: the call was inactive.

As a reminder, the AC50 is the concentration at which the activity in the assay is half-maximal. Regarding `CCCCCCCC/C=C\CCCCCCCC(=O)OCC(O)CO` (stereo not given), the half-maximal activity concentration (AC50) was 8.56 µM (active).

`CCCCCCCC/C=C\CCCCCCCC(=O)N(C)CC(=O)O`: the compound was called inactive.

For `CCCCCCCCCc1ccc(OCCO)cc1`, the call was inactive.

For the compound `CC(C)(C)c1cc(Cc2cc(C(C)(C)C)c(O)c(C(C)(C)C)c2)cc(C(C)(C)C)c1O`, the outcome was inactive.

Take `CCCCCCCCCCCCC[N+](C)(C)Cc1ccccc1`: the concentration at half-maximal activity (AC50) is 3.9 µM (active).

Take `COCCOCCC[Si](C)(O[Si](C)(C)C)O[Si](C)(C)C`: the call was inactive.

On to `CCCCCCCCCCCCCC[P+](CCCC)(CCCC)CCCC`, for which the AC50 was 0.0885 µM (active).

Take `CCOC(OCC)OCC`: the call was inactive.
